Assay outcomes deposited in PubChem BioAssay by National Center for Advancing Translational Sciences (NCATS).
ALDH1A1 inh = qHTS Assay for Inhibitors of Aldehyde Dehydrogenase 1 (ALDH1A1); Aldehyde dehydrogenase 1A1 (Homo sapiens), P00352; hit rate 7.3% among 220,000; Purified ALDH1A1, NADH fluorescence, propionaldehyde substrate; Potency, µM (top dose mostly 75.3 µM), for the others: at the highest dose activity, negative = inhibition, actives largely listed as inhibitors;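 note: potency is the fitted concentration of half-maximal effect; plate controls were no enzyme wells and a reference inhibitor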
PNC inhibitor = High Content Assay for Compounds that inhibit the Assembly of the Perinucleolar Compartment | PC3M PTB-GFP, PNC prevalence imaging, 16 h; stronger effect = lower value | activity change (PNC), negative = inhibition, % at 10 µM | hit rate 3.1% among 140,000 | AID 2417, 2010;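 active = readout at or below -70, meaning at least 70% loss of cells showing the perinucleolar compartment, a nuclear body marking cancer cells; inconclusive = readout between -30 and a set limit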;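 note: plate controls were DMSO wells for no effect and camptothecin positive control wells for full effect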
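PC3M cells stably expressing PTB-GFP, 750–1000 cells/well, treated 16 h at 37 °C with compound (23 nl of library stock), in duplicate. After paraformaldehyde fixation and Hoechst stain, imaged at 20x; PNC prevalence scored by image analysis.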
Lamin A splicing = qHTS Assay for Modulators of Lamin A Splicing. HeLa LMNA splicing GFP/RFP minigene ratio, 48 h. Potency, µM (series often up to 46.1 µM), for inactives: at the highest dose ratio change, negative = inhibition, usual class: inhibitors. hit rate 0.01% among 200,000. AID 1487, 2009; active = well fitted inhibition curve with a large enough effect in the signal ratio, with a control signal flat, not every such curve was filed as active; inconclusive = small, poorly fitted or top-dose-only effect, or effect the other way, or a change in a side signal; the % refers to the signal ratio; note: potency is the fitted concentration of half-maximal effect
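S3 HeLa stable clones carrying a lamin A-EGFP splicing minigene plus DsRed2 were seeded at 600 cells/well in Opti-MEM with 2% FBS, pin-dosed and incubated 48 h at 37°C. Acumen cytometry (488 nm) gave the GFP/RFP total-intensity ratio.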
KinaseGlo FLuc = Counterscreen for Luciferase (Kinase-Glo TM) Inhibition. Potency, µM (top dose mostly 38.3 µM), inactives show top-dose activity change, negative = inhibition, most hits filed as inhibitors. hit rate 0.28% among 200,000. AID 1379, 2008. Kinase-Glo luciferase, ATP luminescence, 8 min. Luciferin 4-monooxygenase (Photuris pensylvanica), Q27757; active = well fitted inhibition curve with a large enough effect; inconclusive = small, poorly fitted or top-dose-only effect; note: potency is the fitted concentration of half-maximal effect; nearly all actives have a fitted effect of over 60% in size
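Compound is pinned into ATP-containing buffer (10 uM ATP, imidazole pH 7.2, 7 mM MgCl2). Kinase-Glo luciferase reagent is then added. Light output is recorded following an 8-min room-temperature incubation.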
HPGD inh = qHTS Assay for Inhibitors of HPGD (15-Hydroxyprostaglandin Dehydrogenase); Potency, µM, without a hit: at the top dose activity change, negative = inhibition, most hits filed as inhibitors; AID 894, 2007; purified HPGD, NADH fluorescence kinetic, PGE2 substrate; 15-hydroxyprostaglandin dehydrogenase [NAD(+)] (Homo sapiens), P15428; hit rate 4.3% among 150,000; note: potency is the fitted concentration of half-maximal effect
Target sequence (P15428 whole entry, looked up): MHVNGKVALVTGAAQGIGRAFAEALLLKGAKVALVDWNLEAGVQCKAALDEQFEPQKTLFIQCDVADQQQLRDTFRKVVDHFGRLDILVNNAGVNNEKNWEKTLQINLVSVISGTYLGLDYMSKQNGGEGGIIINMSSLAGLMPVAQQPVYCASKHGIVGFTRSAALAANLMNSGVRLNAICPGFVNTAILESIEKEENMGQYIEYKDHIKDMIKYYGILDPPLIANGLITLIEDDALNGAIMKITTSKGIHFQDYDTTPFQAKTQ
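NADH formation kinetics: reaction with 30 uM PGE2 and 1 mM NAD+ (final), 20 nM enzyme, Tris-HCl pH 8 with Tween 20, after 15 min compound preincubation at room temperature. Fluorescence change, last versus first of five reads.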
Starred values were filed as active, the others as inactive; ? = inconclusive; . = no result given; [ ] = dose if it differs, or a comment. Hits are enriched below; roughly 10% of the tested compounds scored in any of these assays. Unless noted, calls come from the whole dose curve; as a rule, active = well fitted inhibition curve with a large enough effect (not every such curve was filed as active); inconclusive = small, poorly fitted or top-dose-only effect, or another doubt; inactive = no such curve, though single readings can be large or run the other way. Unless noted, % is set by controls: 0 for no effect and ±100 for the full control effect.

SMILES	ALDH1A1 inh	PNC inhibitor	Lamin A splicing	KinaseGlo FLuc	HPGD inh
c1ccc(CCNCc2ccco2)nc1	-4%[13.5 µM]	.	.	-2%[7.66 µM]	-5%
COc1ccc(C)cc1NC(=O)c1ccc2nc(Cc3ccccc3)oc2c1	.	.	-22%[46 µM]	.	.
Cc1cccc(-c2nsc(SCC(=O)NCc3ccco3)n2)c1	?	0	?	-6%	?
Cc1cccc(NS(=O)(=O)c2ccc(NC(=O)CN(c3cc([N+](=O)[O-])ccc3C)S(C)(=O)=O)cc2)c1	12%	-113*	?	4%	-6%
COc1ccc(C(c2nnnn2Cc2ccccc2)N2CCN(C(=O)c3ccco3)CC2)cc1 (stereo not drawn)	28µM*	9	2%	8%	1%
CC(=O)c1cccc(N=c2scc(-c3ccc(S(=O)(=O)N4CCOCC4)cc3)n2CCO)c1	25µM*	60	?	-3%	-7%
COc1ccc(N2CCN(C(=O)c3cc(S(=O)(=O)N4CCCCCC4)cn3C)CC2)cc1	.	.	-2%[46 µM]	.	.
O=C(Nc1ccc2nc(SCC(=O)N3CCOCC3)sc2c1)c1cccc(Cl)c1	.	.	-28%[46 µM]	.	.
C/C(=N/NC(=O)c1ccccc1)C1=C(O)CC(C)(C)CC1=O	?	.	.	-1%	.
CC1(C)C(=O)Nc2ccccc2N1C(=O)Cn1ncc(Cl)c(Cl)c1=O	1.1µM*	.	.	.	.
CN1CCN(CN2C(=O)C3C4C=CC(C3C2=O)C2C3C(=O)N(CN5CCN(C)CC5)C(=O)C3C42)CC1 (stereo not drawn)	-12%[13.5 µM]	.	.	-12%[7.66 µM]	-3%
Cc1cc(C)c2ccc(=S)[nH]c2n1	3.5µM*	.	-6%[9.22 µM]	0%	.
Cc1ccc(Cl)cc1N(CC(=O)Nc1cccc(N(C)S(C)(=O)=O)c1)S(C)(=O)=O	-5%	.	-10%[46 µM]	-3%	.
CCCNC(=O)C1CNc2ccccc2O1 (stereo not drawn)	-3%	-9	10%	0%	25µM*
CCCC[C@@H]1C[C@H]1C(NC(=O)c1ccccc1)c1ccccc1C(F)(F)F (stereo partly drawn)	0%	.	.	-6%	-16%
O=C(NNS(=O)(=O)c1ccc(Cl)cc1)c1ccc(S(=O)(=O)N2CCCCC2)cc1	?	7	-10%	-4%	-6%
CSC1=N/C(=C\c2ccccc2Cl)C(=O)N1N(C)C	18µM*	.	.	.	.
COC(=O)c1cc(C)nc(Sc2ccccc2N)n1	3.5µM*	.	.	.	.
Oc1c(C(c2ccccn2)N2CCC(Cc3ccccc3)CC2)cc(Cl)c2cccnc12 (stereo not drawn)	5.6µM*	.	.	0%	.
O=S(=O)(c1ccccc1)N(C1=NCCS1)S(=O)(=O)c1ccccc1	8.9µM*	?	0%	1%	-2%
Cc1ccc(C2=NN3C(C2)c2ccccc2OC32C(=O)Nc3ccccc32)cc1 (stereo not drawn)	?	-8	?	-2%	-24%
CCOC(=O)N1CCN(c2c(NCc3ccccc3OC)c(=O)c2=O)CC1	?	-19	-12%	-2%	16µM*
CCOC(=O)c1c(C)nc2sc3c(=O)n(-c4ccc(OC)cc4)nnc3c2c1-c1ccc(OC)cc1	-9%	-106*	3%	-7%	-12%
Nc1nc2c(c(=O)[nH]1)N[C@H](CCNc1ccc(C(=O)O)cc1)CN2	-9%[13.5 µM]	.	.	-6%[7.66 µM]	-7%
O=C(O)CCn1c(=O)c2ccccc2c2ccccc2c1=O	9%	17	21%	1%	-9%
SMILES	ALDH1A1 inh	PNC inhibitor	Lamin A splicing	KinaseGlo FLuc	HPGD inh
Cc1c(/C=N/NC(=O)c2sc3ccccc3c2Cl)cnn1C	20µM*	-26	4%	-4%	-20%
O=C(COc1ccc(Cl)cc1Cl)NC(=O)N1CCCCC1	4%	-23	10%	-8%	16µM*
CCCCCCN1C=CC=C/C1=C/C=C(C#N)C#N	1%	-22	?	-2%	11µM*
CCN(CC)C(=O)C(=O)c1cccn1-c1c(Cl)cccc1C#N	6%	.	-16%[46 µM]	-5%	.
Clc1ccc(OCc2nn3c(-c4ccco4)nnc3s2)cc1	22µM*	?	?	-2%	?
Cc1cc(N=NC(=O)c2ccccc2)ccc1O	22µM*	.	-10%[46 µM]	-3%	.
Cc1ccccc1-n1c(-c2ccco2)n[nH]c1=S	?	-114*	-1%	-5%	?
O=C(O)c1ccc(Cl)c(Cl)c1	3%	.	.	.	-8%
Clc1ccccc1N=C1NN=C(c2cccs2)CS1	-10%	.	?	-14%	.
COc1ccc2[nH]cc(CCNc3ccnc(-c4cccc(NS(C)(=O)=O)c4)n3)c2c1	?	.	1%	-1%	-21%
Nc1[nH]nc2nc3ccccc3cc12	-1%	.	.	1%	.
Brc1ccccc1OCCCN1CCOCC1	-9%	-100*	-9%	2%	-13%
COc1cc(/C(C)=N\NC(N)=S)cc(OC)c1OC	12%	?	-2%	-1%	-4%
CN1C2CCC1CC(OC(=O)c1c[nH]c3ccccc13)C2 (stereo not drawn)	-9%	-89*	?	-4%	-10%
COc1cc(/C=N/NC(=S)NC2CC3CCC2C3)ccc1O (stereo not drawn)	18µM*	.	?	.	.
CCSc1nc2n(n1)C(c1ccc(CC)cc1)C(C(=O)Nc1ccccc1OC)=C(C)N2 (stereo not drawn)	.	.	12%[46 µM]	.	.
CCn1c(N)c(C(=O)N2CCOCC2)sc1=S	-14%	10	?	.	.
COC(=O)N[C@@H](/C=C/c1ccccc1)C[N+](=O)[O-]	8%	.	.	2%	-7%
CCN(CC)S(=O)(=O)c1ccc(C(=O)NCc2ccc(C)cc2)cc1	10µM*	2	-2%	1%	0%
O=C(Nc1cnn(Cc2ccc(F)cc2)c1)c1cc(-c2cccs2)on1	?	?	3%	0%	-27%
O=C(O)/C=C\C(=O)Nc1ccc2c(c1)-c1ccccc1C2	-9%[13.5 µM]	.	.	0%[7.66 µM]	-13%
Nc1ccc(N2CCCCC2)cc1N1CCCCC1	4µM*	-4	?	-6%	-1%
CCOC(=O)C1=C(c2ccccc2)NC(=S)NC1c1cc([N+](=O)[O-])ccc1OC (stereo not drawn)	4µM*	-8	1%	2%	-7%
Cc1ccc(C)c(N2CCN(C(=O)c3ccc4nc(-c5ccco5)c(-c5ccco5)nc4c3)CC2)c1	?	76	16%	-2%	?
